From PubChem BioAssay (NCI)
About 83,000 compounds went through this panel and 20% of them were active in at least one assay; those are over-represented in the sample as a whole.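 Interpretation: 100, growth as untreated; towards 0, rising growth inhibition; 0, no net growth; 0 to -100, cell death. Compounds scoring below 10 were considered active.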 The source made the active and inactive calls.

Assays:
Test in all cases: NCI-60 one-dose screen, 48 h (100 = growth as untreated, 0 = no growth, -100 = all killed)
Conditions in all cases: 10 µM unless noted
[1] = tested on: SK-MEL-2 melanoma
[2] = tested on: EKVX NSCLC
[3] = tested on: SN12C renal
[4] = tested on: UO-31 renal
[5] = tested on: TK-10 renal
[6] = tested on: ACHN renal
[7] = tested on: CAKI-1 renal
[8] = tested on: A498 renal
[9] = tested on: CCRF-CEM leukemia
[10] = tested on: MOLT-4 leukemia
[11] = tested on: SR leukemia
[12] = tested on: RPMI-8226 leukemia
[13] = tested on: OVCAR-8 ovarian
[14] = tested on: OVCAR-5 ovarian
[15] = tested on: OVCAR-4 ovarian
[16] = tested on: SK-OV-3 ovarian
[17] = tested on: IGROV1 ovarian
[18] = tested on: OVCAR-3 ovarian
[19] = tested on: HS 578T breast
[20] = tested on: NCI/ADR-RES ovarian

Measured: growth

CC1=NN(c2cccc(Cl)c2)C(=O)/C1=C\C=C\c1ccccc1
active: [3] 0.408% | [6] -51.3% | [9] 2.35% | [13] 0.373% | [15] -10.4% | [20] -17.5%
inactive: [1] 74.6% | [2] 87.1% | [4] 69.7% | [5] 44.8% | [7] 52.2% | [8] 110% | [10] 28.4% | [11] 10.6% | [12] 15.4% | [14] 144% | [16] 39.4% | [17] 45.5% | [18] 104% | [19] 133%

Oc1cccc2c1NCCC2
active: [1] -14.9% | [4] 6.25% | [18] 4.94%
inactive: [2] 22.3% | [3] 11.7% | [5] 23.3% | [6] 11.4% | [7] 15.6% | [8] 19.6% | [9] 18.6% | [10] 28% | [11] 27.2% | [12] 14.9% | [13] 19.9% | [14] 44.7% | [15] 17.9% | [16] 20.4% | [17] 18.3% | [19] 24.3% | [20] 23.7%

Nc1nc(=O)n([C@H]2CC=C(CO)O2)cc1F
inactive: [1] 102% | [2] 110% | [3] 96.8% | [4] 91.5% | [5] 99.3% | [6] 110% | [7] 94.6% | [8] 75.8% | [9] 103% | [10] 90.5% | [11] 86.1% | [12] 101% | [13] 99.7% | [14] 89.3% | [15] 107% | [16] 101% | [17] 95.2% | [18] 104% | [19] 83.6% | [20] 104%

CCN1CCN(c2cc(C(=O)Nc3cccc(Nc4ccc5c(OC)cccc5n4)c3)cc(C(F)(F)F)c2)CC1
active: [4] -8.51% | [7] 6.06% | [9] 6.94% | [10] -14.5% | [11] -3.44% | [12] 7.08% | [20] 9.7%
inactive: [1] 65.3% | [2] 46.2% | [3] 25.4% | [5] 36% | [6] 12.5% | [8] 57.6% | [13] 21.1% | [14] 54.8% | [15] 26.9% | [16] 54% | [17] 12.8% | [18] 33% | [19] 34%

CC(C)n1nc(-c2ccc3oc(N)nc3c2)c2c(N)ncnc21
active: [1] -19.5% | [2] -27.2% | [3] 3.13% | [4] -20.9% | [5] -30.4% | [6] -14% | [7] 2.4% | [8] -50.4% | [10] 6.39% | [11] 9.35% | [12] -6.46% | [13] -17.5% | [14] -9.99% | [15] -32.2% | [16] -32.6% | [17] -27.3% | [18] -6.08% | [19] -35.8% | [20] -20.6%
inactive: [9] 11.7%

Cc1[nH]c(C(=O)Nc2ccccc2OC2CCNC2)c(Cl)c1Cl (stereo not given)
active: [11] 0.45%
inactive: [1] 96.5% | [2] 70.3% | [3] 78.2% | [4] 45.5% | [5] 122% | [6] 42.8% | [7] 76% | [8] 70.7% | [9] 59.3% | [10] 87.8% | [12] 79% | [13] 94% | [14] 95.5% | [15] 79.1% | [16] 99.3% | [17] 66.5% | [18] 84.5% | [19] 93.2% | [20] 86.7%

NC(=N\N=C/c1ccc(Cl)cc1Cl)/C(N)=N\N=C/c1ccc(Cl)cc1Cl
inactive: [1] 63.7% | [2] 77.3% | [3] 67.7% | [4] 49.8% | [5] 29.7% | [6] 17.4% | [7] 69.9% | [10] 96.6% | [11] 51.1% | [12] 62.2% | [13] 76.6% | [14] 71.6% | [17] 15.8% | [18] 21.5% | [19] 33.2% | [20] 82.3%
active: [8] -2.93% | [9] 3.15% | [15] -34% | [16] 9.34%

O=C1CC2C=CCN2C=C1NC(=O)c1ccccc1 (stereo not given)
inactive: [1] 118% | [2] 94.6% | [3] 99.5% | [4] 98.2% | [5] 93.5% | [6] 104% | [7] 101% | [8] 102% | [9] 109% | [10] 96.3% | [11] 88.7% | [12] 112% | [13] 114% | [14] 97.4% | [15] 109% | [16] 113% | [17] 106% | [18] 105% | [19] 115% | [20] 103%
